According to PubChem BioAssay (NCI):
The panel holds about 83,000 compounds, 20% with a hit somewhere; the sample as a whole holds those more often.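 Method: cells in 96-well plates; compound added at one concentration; 48 h incubation; percent growth measured; values under 10 scored active.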 Values without a mark were called inactive. The source made the active and inactive calls.

What was measured:
Test in all cases: NCI-60 one-dose screen, 48 h (100 = growth as untreated, 0 = no growth, -100 = all killed)
Settings in all cases: 10 µM unless noted
[1] = test system: SR leukemia
[2] = test system: RPMI-8226 leukemia
[3] = test system: OVCAR-8 ovarian
[4] = test system: OVCAR-5 ovarian
[5] = test system: OVCAR-4 ovarian
[6] = test system: SK-OV-3 ovarian
[7] = test system: IGROV1 ovarian
[8] = test system: OVCAR-3 ovarian
[9] = test system: HS 578T breast
[10] = test system: NCI/ADR-RES ovarian

Structure (SMILES)	growth [1]	growth [2]	growth [3]	growth [4]	growth [5]	growth [6]	growth [7]	growth [8]	growth [9]	growth [10]
COP(=O)(OC)C(c1ccc(O)cc1)(c1ccc(O)cc1)c1ccc(O)cc1	93.4%	99.3%	97.2%	124%	99.3%	122%	11.3%	81.3%	98.8%	92.3%
COc1cc(/C=N/OC(=O)Nc2ccccc2)cc(OC)c1OC	89.7%	93.7%	113%	104%	105%	104%	95.9%	114%	114%	109%
COc1ccc2cc(C3=CC(=O)CCC3)ccc2c1	91.8%	92.6%	105%	98.7%	104%	120%	104%	106%	116%	95.6%
CC(=O)OCC(=O)[C@@]1(O)CC[C@H]2[C@@H]3CCC4=CC(=O)CC[C@]4(C)[C@@]3(F)[C@@H](O)C[C@@]21C	99.8%	62.5%	93.8%	80.2%	105%	63.7%	116%	106%	112%	89.6%
CCOC(=O)C(C(=O)OCC)C1CCCCC1	97.3%	101%	102%	105%	102%	108%	93.2%	110%	109%	109%
NC(=O)c1cc(Br)cc(Br)c1NS(=O)(=O)c1ccccc1	101%	97.2%	114%	108%	95.8%	102%	94.9%	106%	105%	103%
[N-]=[N+]=NCc1ncc(-c2ccc(C(F)(F)F)cc2)c(NC2CCCCCC2)n1	5.36% [50 µM] (active)	53.3% [50 µM]	70.8% [50 µM]	90.7% [50 µM]	88.3% [50 µM]	90.1% [50 µM]	75.9% [50 µM]	61.4% [50 µM]	83.1% [50 µM]	88.4% [50 µM]
C/C(=C\CCc1ccoc1)CC/C=C(\C)CCCN1CCSCC1	45.6%	38.2%	89.8%	70.1%	75.3%	84.6%	93.7%	44.4%	98.1%	73.8%
C[C@@H]1C[C@@H]([C@@H](CC2CC(=O)NC(=O)C2)OC(=O)CC(=O)c2ccccc2)C(=O)[C@@H](C)C1	31.1%	17.4%	12.5%	16.8%	20.2%	-3.27% (active)	-10.4% (active)	19.4%	19.4%	10.3%
COC(=O)[C@H](CCCCNC(=O)OCc1ccccc1)NC(=O)[C@@H](NC(=O)Nc1cc(C(F)(F)F)cc(C(F)(F)F)c1)C(C)C	-23.3% [100 µM] (active)	-20.6% [100 µM] (active)	-22.1% [100 µM] (active)	41.6% [100 µM]	-68.8% [100 µM] (active)	-23.4% [100 µM] (active)	-61% [100 µM] (active)	-92.5% [100 µM] (active)	-1.7% [100 µM] (active)	60.4% [100 µM]
COc1cnc2c(c1)C(=O)c1c-2n(CCCN2CCOCC2)c(=O)c2cc(F)ccc12	1.17% (active)	-19.2% (active)	0.87% (active)	-13.2% (active)	15.7%	-25.1% (active)	12.2%	-29.9% (active)	12.5%	4.01% (active)
COc1ccc(-c2nc3sc4c(c3c(=O)[nH]2)CCCCCC4)cc1	27.9%	72%	70.7%	83.8%	50.4%	48%	63.1%	44.2%	58.4%	51.2%
c1ccc2nc(Cn3c[n+](Cc4ccc5ccccc5n4)c4ccccc43)ccc2c1	14.7%	-6.43% (active)	29.9%	71.1%	22.7%	57.4%	34.8%	23.8%	60.5%	102%
O=c1sc2ncnc3ncn1c32	33.2%	25.6%	78.3%	65.3%	48.7%	22.8%	96%	17.6%	72.7%	70.1%
COC(=O)[C@H](Cc1cn(C)cn1)NC(=O)[C@H](C)NC(=O)Nc1cc(C(F)(F)F)cc(C(F)(F)F)c1	-31.1% [100 µM] (active)	-31.7% [100 µM] (active)	-68.1% [100 µM] (active)	-43.8% [100 µM] (active)	-58.3% [100 µM] (active)	-97.5% [100 µM] (active)	-54% [100 µM] (active)	-89.4% [100 µM] (active)	-1.05% [100 µM] (active)	79.3% [100 µM]
C=C1CC[C@@H]2[C@](C)(COC(C)=O)[C@H](OC(C)=O)CC[C@@]2(C)[C@@H]1CC(NCc1ccccc1)C1=CCOC1=O (stereo not given in full)	20.9%	3.18% (active)	28.2%	102%	35.9%	79.2%	62.9%	31.8%	86.4%	23.5%
CCCCCCCCN(CCO)CCCCCCCC	96.7%	121%	101%	96.9%	93.8%	103%	105%	109%	117%	105%
O=C1C=CC(=O)N1c1ccccn1	79.4%	113%	111%	97.9%	100%	115%	113%	119%	97.4%	106%
Nc1nc(Nc2ccccc2SSc2ccccc2Nc2nc(N)nc(-c3cccc(Cl)c3)n2)nc(-c2cccc(Cl)c2)n1	39.3%	89.6%	90.7%	97.5%	120%	133%	69.7%	96.2%	105%	81.3%
COC(=O)[C@H](Cc1cn(C)cn1)NC(=O)[C@@H](NC(=O)Nc1cc(C(F)(F)F)cc(C(F)(F)F)c1)C(C)C	-33.5% [100 µM] (active)	-42.9% [100 µM] (active)	-80% [100 µM] (active)	-96.1% [100 µM] (active)	-96.5% [100 µM] (active)	-100% [100 µM] (active)	-70.9% [100 µM] (active)	-97.3% [100 µM] (active)	0.492% [100 µM] (active)	-21.6% [100 µM] (active)
c1ccc(COc2ccc(Nc3ncnc4c3cnn4-c3ccccc3)cc2)cc1	91.9%	96.5%	113%	98.9%	91.3%	108%	100%	113%	109%	107%
N/C(=N\c1nc2ccccc2s1)NC(=O)Nc1ccccc1Cl	9.92% (active)	10.1%	15.5%	32.5%	69.3%	31.8%	20.8%	-14.2% (active)	30%	6.38% (active)
CC(C)CC1NC(=O)C(CCCN)NC(=O)C(C(C)C)NC(=O)C2CCCN2C(=O)C(Cc2ccccc2)NC(=O)C(CC(C)C)NC(=O)C(CCCN)NC(=O)C(C(C)C)NC(=O)C2CCCN2C(=O)C(Cc2ccccc2)NC1=O (stereo not given)	-38.7% (active)	-54.9% (active)	-42.1% (active)	-44.7% (active)	9.59% (active)	-77.2% (active)	-34.9% (active)	-73.1% (active)	-52.5% (active)	0.435% (active)
O=C(C(=O)c1cc(Br)ccc1O)c1cc(Br)ccc1O	24.3%	16.6%	64.2%	93.4%	42.2%	79.6%	32.3%	15.9%	38.8%	32.8%
COc1ccc(OC)c(CCn2cncc2-c2c[nH]c3cc(Br)ccc23)c1	13.6%	16.7%	24.7%	79.5%	21.6%	38.8%	47.9%	32.7%	59.8%	19.4%
CC(C)N(Cc1ccccc1)c1c(S)ssc1=S	2.98% (active)	-65.4% (active)	14.7%	14.1%	-2.68% (active)	11.7%	-39.4% (active)	28.1%	6.03% (active)	15.9%
